Measurements reported in the supplement of paper PMC12632987.

Target: GABARAPL2, P60520
Assay: median log2 fold change of GCK-ALFA target abundance (FLAG IP / Myc IP barcode read proportion) (log2 ratio); each designed protein is fused to an ALFA-tag nanobody in HEK293 cells to bring the named protein to FLAG-tagged glucokinase (GCK); Myc marks an untargeted standard; higher = target protein stabilised (more abundant)
Details: target protein: 3xFLAG-MCP-GCK-ALFA reporter; HEK293 landing pad (RPLP)
Method in brief: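 An ALFA-nanobody-fused binder library was recombined into HEK293 landing-pad cells and induced with 2 μg mL^−1 doxycycline. Cells were transfected with a plasmid expressing a FLAG-tagged target and a Myc-tagged standard. After 48 h, lysates underwent anti-FLAG and anti-Myc immunoprecipitation, and circular RNA barcodes were reverse transcribed, amplified and sequenced. Target abundance is the per-binder median log2 ratio of FLAG to Myc barcode read proportions. Barcodes needed ≥10^−7 proportion in both replicates, binders ≥3 barcodes per replicate, and a 10^−6 pseudocount was added; the two replicates were pooled.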

Sequence of GABARAPL2, P60520 (P60520 whole entry, the tested form may be a part): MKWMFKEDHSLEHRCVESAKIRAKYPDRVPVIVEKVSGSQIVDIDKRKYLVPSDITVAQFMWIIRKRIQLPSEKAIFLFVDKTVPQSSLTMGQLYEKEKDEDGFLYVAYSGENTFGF

Row | Binder | median log2 fold change
1 | GBRAPL2_54_7388 (protein) MKKIRITVDFIAEGNDEELAKVEKVLLEELEKFKKELKEKFNAKTEISVERENGVLTITVDVITEEKDVDEVIDLADEVAKEVEKKTGVKVSVVIGIEEL | -0.363
2 | GBRAPL2_54_7386 (protein) MKKVNITIDFVAEGDPETLAKVEEVAEKEIEKMEEELKEKYGAETERSVEREDGVLTVTVDVTVPEEAVDDVIDLALETAERISKETGVKVSVVIGAEEL | -0.458
3 | GBRAPL2_53_7363 (protein) MYEVEVEHPDKEKLLRAAEKIAEIAEKHGLKITVTFVKEDATVEVHTADAKEALKIAKENIEKGDVILTVRLPDSLEEVREELIDAAAEEGAVVSVTELP | 0.174
4 | GBRAPL2_54_7382 (protein) AKKVRITIEFIVEGNEEELEKVKKVAKELSEELAKELKEKYGATSSISFEEENGVLTITIDVITDESAVDDVIDRALELKEEIEKKTGLKVSVVIGIEYL | 0.121
5 | GBRAPL2_54_7371 (protein) ETTVEIEATFLAEGTPEELARVRAVALEELEELKKELKEKFGAESEISAEEEDGVLSVTVTITTKKENLDEVLDLLEATRDRIAARTGLPVALVIGIKEL | -0.0591
6 | GBRAPL2_54_7372 (protein) MTIVEIEATFIAEGSDEELERIEEVALRELKKLAERLKKEFGAESEISSEREDGVLSVTVKITTEKENVDEVLDLLEETRERISRETGRPVSLVIGIKEL | 0.186
7 | GBRAPL2_54_7377 (protein) MKKVEITIDYIVEGDEEELKRVREVLEKELEKMEKELKEKFNAKTEVSVEVEDGVLTVTVDVIVDEKDVDKVIDLALKTAEEVSKKTGVKVNVVIGIKEL | -0.193
8 | GBRAPL2_53_7365 (protein) MTLVEVEHVDPEKMRAAAKKIAEVAKKHGLKIKVVFVDDEANVTEVTANAEEALKIAEEWIEKGHVILEVELPDDLEEVKEEIIDIAAEEGAVVSVEELE | 0.0119
9 | GBRAPL2_54_7389 (protein) MKMIEIVIDYIAEGDDEELDKVEEVLLELLEEFKKELKEKYGATVEVSVEREDGVLTVTVTVIVKEEDVDDVIDLADKVAKEVEAKTGVKVSLVIGIKEL | -0.265
10 | GBRAPL2_54_7370 (protein) ETIIEIEATFIAEGSEEELEEVEKVALEKLAELSEKLKKEFGAESEISSERENGVLSVTVKITTKKEDLDKVLDLLEETRDEISKETGKKVSLVIGIKEL | -0.0409
11 | GBRAPL2_54_7380 (protein) MKKVLITGEFIVEGDEESLEKVKKVAEEKSKELSEELKKKYGAESTISFEEEDGVLYITIDIITDEEAVDDVIDKLEELKKEIEKETGLKVSLVIGIEYL | 0.0537
12 | GBRAPL2_54_7376 (protein) MKKVEIEIDYIVEGDPAELARVEAVLKKELAEMEKTLKSKFNAKTTVSSEVEDGVLTTTVTVITDESHVDEVIDLALETAERVSAETGVKVSVVIGIKEL | -0.212
13 | GBRAPL2_53_7364 (protein) MYLVEVEHPDKEKLLKAAEEIAKIAKKHNLKITVIFVKEDGTVERYTANAEEALKIAKEWIEKGDVILEVKLPDSLEEVKEEIIDAAAKNGAVVSVEELE | 0.221
14 | GBRAPL2_54_7387 (protein) MKIIEIEIDYIAEGDDETLDKVEKVALEEIEKLKKELKEKYGAETEIEVEREDGVLSVTVTVITKEENVDEVIDLAEETAKEISEKTGIKVSVVIGLKEL | -0.429
15 | GBRAPL2_53_7366 (protein) MTEVEIEHPDKEKMLKAAKKVFELVKERNLKVTVIYVDENANVTRVTANAEEALKIAEEWIEKGDVILEVILPDSEEELKEKIIDIAAENGAVVSVEELE | -0.0323
16 | GBRAPL2_53_7359 (protein) MIEIDIAHPDKAVVKEAADKIFDVVEENGVEVEVTVTDENGTVTKLTGSVEEIREKVTAMAAKQPVLITIKLPDSAKETAEKIEDIALEKGATVSREELE | 0.276

Row | Binder | median log2 fold change
17 | GBRAPL2_54_7374 (protein) MKKVEITIDYVVEGNEEELEKVEKVLKKELEELKKKLESEFNAKTKISVERENGVLTIEVDVITDEKDVDKVIDLALETAKKVSEKTGVKVSVVIGIKEL | -0.179
18 | GBRAPL2_53_7357 (protein) MLRLSIAHPDPAVVAEALRRIFEILREAGVEAEVVVTLEDGTVVRLTGDLDEIEARVTELAAKQPVLVDIYMPDSAEETVEEMEDAALDAGATVSVERVP | 0.126
19 | GBRAPL2_54_7375 (protein) MKKVEIEIDYIVEGNEEELKKVREVLKKELEKMKKELEEKFNATVEVSEEYENGVLTVTVKVIVDEEHVDEVIDLALETAERVSKETGVKVNVVIGIKEL | -0.389
20 | GBRAPL2_54_7369 (protein) MKIVEVTFVAEREFFLANRERIRAAALATYAELRKRLPDKVGELLSEEYSETPDYGSLSLDIEVDESALDEVIDAFEATRDALSAELGHPVHVVIGIGDK | -0.231
21 | GBRAPL2_54_7381 (protein) AKKVEIVADFIVEGTPEELAKVEKVATELSKKLAEELAAKYGATSTLSFEREDGVLLLTVTIVTDESAVDDVLDRLEELRDEIEKRTGVKVNLVIGIKEL | -0.18
22 | GBRAPL2_54_7379 (protein) MKIVEVEITYLATGNEEELKKVEEVAKKKVEEFKKELEEKYGAKTTTSVEIEDGVLSYTVTVITKEENLDEVIDKALEMAKEIEKETGVKVSVVIGTKEL | -0.192
23 | GBRAPL2_53_7362 (protein) MWLVEVEHPDKEKLLKAAKEIFKIAKENGLKVTVKFVKEDGTVEEKTLNAEEALKYVEEKVKEGDVILEIELPDSLEEAKEKIIDAAAKHGAVVSVEELE | 0.16
24 | GBRAPL2_53_7358 (protein) MLVVEIAHPDPAVVKEAAKKILAVIKEDGVEAKVTVTTENGEVKVLTGDIDKIEAEVTALAAKQPVLISIELPDSAEETVEKMEDIALEAGATVSVYREP | 0.217
25 | GBRAPL2_53_7367 (protein) MTLVEVEHPDKEKLLKAAEKIAEIAKKLGVNITVIFVKSDGSVERFTANAEEALKIAREKIKEGDVIIEVELEDSQEEALEEIIDAAAEAGAVVSVEKLP | 0.299
26 | GBRAPL2_53_7360 (protein) MIVIDIAHPDKEVVKKAAEKIFDIVKEAGVEVEVTVTTEDGKVEKLTGSVDDIKAKVTELAAKQPVLIEITLPDSAKETAEKIVDVALEEGATVSVEELE | 0.111
27 | GBRAPL2_54_7378 (protein) MKIVEVEVDYIAQGNDEELEKVEKVAKEELAKLTEELAKKYGAKTTTSVEREDGVLSVTLTVIVKESDLDAVIDLALETAKRIEEKTGVKVSVVIGTKEL | -0.111
28 | GBRAPL2_53_7361 (protein) MIEIDIAHPDPAVVKKAAEKIFDVAEENGVEVEVEVTTEDGTVTRLTGSIEEIREKVTAMAAKQPVLITIYLPDEAEETAEEIEDIALEEGATVSREVLP | 0.219
29 | GBRAPL2_54_7368 (protein) MIEVEITVVMKRENFLKHKELIKKILLEKVEELKKEHPDLIEKILEIEEEEYPDVGLLSIKILAKPEAEDLIRDLAEEIQKELEKKTGEKVHVVVAFGEL | -0.39
30 | GBRAPL2_54_7385 (protein) MTKVLVEIDFLVEGDEEELAEVEKVLLEEIEKMKKELKEKYGAEVTVEVEREDGRLLVTVTVLTPKEAVDDVIDLAEKMRDEVEAKTGVKVHVVIGIEEL | 0.154
31 | GBRAPL2_54_7383 (protein) AKKIEIEIDYIVEGDKESLEKVKKVFTELSKKMAEELKEKYGAETKIEFEEENGVLTGTITVITDESHVDEVIDRALELKKEIEKKTGLKVNVVIGIKEL | -0.128
32 | GBRAPL2_54_7373 (protein) MTKVLIEATFIAEGTPEELAEVRKVALEELEKLKKELKEKFGAESKISSEEEDGVLSVTVEITTEKENLDEVLDLLEETRERIAERTGRPVSLVIGIKEL | 0.0324
